Results reported in PubChem BioAssay.
Values without a mark were called inactive. Activity calls are given as the source filed them.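 How the source made its calls, unless noted: active means mean inhibition above 46.68%, the untreated control wells mean plus 3 SD; inactive means the rest.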

How the values were obtained:
[1] = target: Nuclear receptor coactivator 3 (Homo sapiens) (UniProt Q9Y6Q9); assay: NCOA3 GAL4-fusion reporter inhibition – cell-based, luminescence, quadruplicate, confirmation (AID 588792;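 active means mean inhibition over 43.08%, the solvent-only control mean plus 3 SD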;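 further: 0% = DMSO treated cells and 100% = gossypol at 36 µM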); settings: HEK293 GAL4-SRC3 luciferase reporter, at 3.6 µM, stronger effect = higher value
[2] = tested on: transactivating tegument protein VP16 (Human herpesvirus 1), Gal4-VP16 luciferase reporter; assay: repression of VP16-driven luciferase reporter – cell-based, luminescence, high throughput, counter-screen for SRC3 inhibitor project (AID 588794; in the data active means inhibition above about 30%); settings: mammalian cells, at 3.6 µM, stronger effect = higher value
[3] = target: Nuclear receptor coactivator 1 (Homo sapiens) (UniProt Q15788); assay: NCOA1 GAL4-fusion reporter inhibition – cell-based, luminescence, quadruplicate, confirmation (AID 588820); settings: HEK293 GAL4-SRC1 luciferase reporter, at 3.6 µM, stronger effect = higher value;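 further: 0% = DMSO wells and 100% = gossypol 36 µM treated wells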
[4] = repression of VP16-driven luciferase reporter – cell-based, luminescence, high throughput, counter-screen for SRC1 inhibitor project (AID 588824; in the data active means inhibition above about 25%); settings: cell-based VP16 transactivation luciferase luminescence; at 3.6 µM; stronger effect = higher value
[5] = StAR promoter reporter inhibitors, counter-screen for LRH-1 inverse agonist project, cell-based, luminescence, high throughput (AID 651611; in the data active means inhibition above about 28%); settings: StAR promoter luciferase reporter counterscreen, at 3.6 µM, stronger effect = higher value
[6] = target: Nuclear receptor subfamily 5 group A member 2 (Homo sapiens) (UniProt O00482); assay: NR5A2 activity suppression in reporter cells – cell-based, luminescence, confirmation (AID 651613; in the data active means inhibition above about 42%;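 further: HEK293T cells co-transfected with LRH-1 and StAR promoter luciferase reporter; 0% = vehicle wells and 100% = parental cells lacking receptor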); settings: cell-based LRH-1 luciferase reporter, inverse agonism; at 3.6 µM; stronger effect = higher value
[7] = target: Steroidogenic factor 1 (Homo sapiens) (UniProt Q13285); assay: inverse agonism at SF1 nuclear receptor – cell-based, luminescence, high throughput, counter-screen for LRH-1 inverse agonist project (AID 651614; in the data active means inhibition above about 44%;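 further: cells cotransfected with StAR promoter reporter and SF1 expression vector; 0% = vehicle on cells with receptor and 100% = vehicle on cells lacking receptor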); settings: cell-based SF1 luciferase reporter, at 3.6 µM, stronger effect = higher value
[8] = compounds suppressing VP16-driven luciferase signal – cell-based, luminescence, high throughput, counter-screen for LRH-1 inverse agonist project (AID 651615; in the data active means inhibition above about 33%); settings: Gal4-VP16 luciferase reporter cells, at 3.6 µM, stronger effect = higher value
[9] = tested on: transactivating tegument protein VP16 (Human herpesvirus 1); assay: compounds suppressing VP16-driven luciferase signal – cell-based, luminescence, single concentration, counter-screen for SRC2 inhibitor project (AID 652007; in the data active means inhibition above about 36%); settings: cell-based VP16 transactivation luciferase reporter, at 8.9 µM, stronger effect = higher value
[10] = target: Nuclear receptor coactivator 2 (Homo sapiens) (UniProt Q15596); assay: inhibition of GAL4-SRC2 driven luciferase expression – cell-based, luminescence, HEK293, triplicate, confirmation (AID 652008;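 active means mean inhibition above 46.5%, the solvent-only control mean plus 3 SD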;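 further: 0% = DMSO-treated cells and 100% = Gossypol at 36 µM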); settings: HEK293 GAL4-SRC2 luciferase reporter, at 8.9 µM, stronger effect = higher value

Sequence of Steroidogenic factor 1 (Homo sapiens) (Q13285 whole entry, looked up, the tested form may be a part): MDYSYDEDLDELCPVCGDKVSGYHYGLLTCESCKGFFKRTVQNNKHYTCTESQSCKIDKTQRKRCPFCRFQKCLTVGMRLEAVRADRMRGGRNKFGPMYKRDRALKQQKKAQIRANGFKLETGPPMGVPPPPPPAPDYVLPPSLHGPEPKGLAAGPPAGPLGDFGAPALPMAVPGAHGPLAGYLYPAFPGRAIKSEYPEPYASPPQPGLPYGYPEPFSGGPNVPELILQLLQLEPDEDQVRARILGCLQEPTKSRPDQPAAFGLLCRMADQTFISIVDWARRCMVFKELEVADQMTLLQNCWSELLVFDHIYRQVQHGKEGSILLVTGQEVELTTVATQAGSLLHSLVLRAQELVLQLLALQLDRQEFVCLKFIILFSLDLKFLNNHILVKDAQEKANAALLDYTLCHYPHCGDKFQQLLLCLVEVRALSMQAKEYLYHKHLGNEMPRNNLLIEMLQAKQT
Sequence of Nuclear receptor coactivator 1 (Homo sapiens) (Q15788 whole entry, looked up, the tested form may be a part): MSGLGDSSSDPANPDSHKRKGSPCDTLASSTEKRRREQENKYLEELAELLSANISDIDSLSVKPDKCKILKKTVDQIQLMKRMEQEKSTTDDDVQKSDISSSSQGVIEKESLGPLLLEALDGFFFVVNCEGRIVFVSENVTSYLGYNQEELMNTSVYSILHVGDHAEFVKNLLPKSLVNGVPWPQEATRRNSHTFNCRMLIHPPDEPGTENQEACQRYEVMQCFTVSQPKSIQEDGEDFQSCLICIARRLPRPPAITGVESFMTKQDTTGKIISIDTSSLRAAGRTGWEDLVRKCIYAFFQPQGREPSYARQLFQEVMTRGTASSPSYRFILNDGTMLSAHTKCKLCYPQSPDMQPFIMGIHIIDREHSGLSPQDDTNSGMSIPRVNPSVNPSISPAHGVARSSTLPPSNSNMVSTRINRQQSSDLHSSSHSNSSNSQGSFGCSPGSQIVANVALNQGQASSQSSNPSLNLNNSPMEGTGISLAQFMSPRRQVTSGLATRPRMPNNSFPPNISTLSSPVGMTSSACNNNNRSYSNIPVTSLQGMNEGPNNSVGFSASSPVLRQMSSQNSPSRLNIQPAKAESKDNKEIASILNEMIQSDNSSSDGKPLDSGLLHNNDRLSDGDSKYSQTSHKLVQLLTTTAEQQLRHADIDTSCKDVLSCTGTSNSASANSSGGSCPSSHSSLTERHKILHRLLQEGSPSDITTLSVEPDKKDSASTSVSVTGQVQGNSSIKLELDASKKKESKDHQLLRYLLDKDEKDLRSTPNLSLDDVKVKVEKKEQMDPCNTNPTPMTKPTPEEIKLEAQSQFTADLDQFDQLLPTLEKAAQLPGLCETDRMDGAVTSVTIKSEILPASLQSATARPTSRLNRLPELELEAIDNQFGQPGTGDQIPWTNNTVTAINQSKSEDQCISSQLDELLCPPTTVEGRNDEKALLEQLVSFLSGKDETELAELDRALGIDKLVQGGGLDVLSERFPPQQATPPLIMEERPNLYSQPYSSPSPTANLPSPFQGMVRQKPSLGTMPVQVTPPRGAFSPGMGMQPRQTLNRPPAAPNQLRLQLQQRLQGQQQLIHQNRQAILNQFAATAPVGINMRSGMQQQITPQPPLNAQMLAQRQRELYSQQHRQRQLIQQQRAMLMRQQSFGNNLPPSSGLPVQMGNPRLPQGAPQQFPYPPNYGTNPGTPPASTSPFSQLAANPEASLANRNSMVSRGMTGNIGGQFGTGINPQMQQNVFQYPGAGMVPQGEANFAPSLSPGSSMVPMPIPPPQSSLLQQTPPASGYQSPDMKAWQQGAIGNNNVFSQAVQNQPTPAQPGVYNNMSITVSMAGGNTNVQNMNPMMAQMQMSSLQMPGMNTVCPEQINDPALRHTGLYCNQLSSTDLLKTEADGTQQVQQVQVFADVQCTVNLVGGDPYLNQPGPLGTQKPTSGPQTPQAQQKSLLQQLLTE
Sequence of Nuclear receptor coactivator 3 (Homo sapiens) (Q9Y6Q9 whole entry, looked up, the tested form may be a part): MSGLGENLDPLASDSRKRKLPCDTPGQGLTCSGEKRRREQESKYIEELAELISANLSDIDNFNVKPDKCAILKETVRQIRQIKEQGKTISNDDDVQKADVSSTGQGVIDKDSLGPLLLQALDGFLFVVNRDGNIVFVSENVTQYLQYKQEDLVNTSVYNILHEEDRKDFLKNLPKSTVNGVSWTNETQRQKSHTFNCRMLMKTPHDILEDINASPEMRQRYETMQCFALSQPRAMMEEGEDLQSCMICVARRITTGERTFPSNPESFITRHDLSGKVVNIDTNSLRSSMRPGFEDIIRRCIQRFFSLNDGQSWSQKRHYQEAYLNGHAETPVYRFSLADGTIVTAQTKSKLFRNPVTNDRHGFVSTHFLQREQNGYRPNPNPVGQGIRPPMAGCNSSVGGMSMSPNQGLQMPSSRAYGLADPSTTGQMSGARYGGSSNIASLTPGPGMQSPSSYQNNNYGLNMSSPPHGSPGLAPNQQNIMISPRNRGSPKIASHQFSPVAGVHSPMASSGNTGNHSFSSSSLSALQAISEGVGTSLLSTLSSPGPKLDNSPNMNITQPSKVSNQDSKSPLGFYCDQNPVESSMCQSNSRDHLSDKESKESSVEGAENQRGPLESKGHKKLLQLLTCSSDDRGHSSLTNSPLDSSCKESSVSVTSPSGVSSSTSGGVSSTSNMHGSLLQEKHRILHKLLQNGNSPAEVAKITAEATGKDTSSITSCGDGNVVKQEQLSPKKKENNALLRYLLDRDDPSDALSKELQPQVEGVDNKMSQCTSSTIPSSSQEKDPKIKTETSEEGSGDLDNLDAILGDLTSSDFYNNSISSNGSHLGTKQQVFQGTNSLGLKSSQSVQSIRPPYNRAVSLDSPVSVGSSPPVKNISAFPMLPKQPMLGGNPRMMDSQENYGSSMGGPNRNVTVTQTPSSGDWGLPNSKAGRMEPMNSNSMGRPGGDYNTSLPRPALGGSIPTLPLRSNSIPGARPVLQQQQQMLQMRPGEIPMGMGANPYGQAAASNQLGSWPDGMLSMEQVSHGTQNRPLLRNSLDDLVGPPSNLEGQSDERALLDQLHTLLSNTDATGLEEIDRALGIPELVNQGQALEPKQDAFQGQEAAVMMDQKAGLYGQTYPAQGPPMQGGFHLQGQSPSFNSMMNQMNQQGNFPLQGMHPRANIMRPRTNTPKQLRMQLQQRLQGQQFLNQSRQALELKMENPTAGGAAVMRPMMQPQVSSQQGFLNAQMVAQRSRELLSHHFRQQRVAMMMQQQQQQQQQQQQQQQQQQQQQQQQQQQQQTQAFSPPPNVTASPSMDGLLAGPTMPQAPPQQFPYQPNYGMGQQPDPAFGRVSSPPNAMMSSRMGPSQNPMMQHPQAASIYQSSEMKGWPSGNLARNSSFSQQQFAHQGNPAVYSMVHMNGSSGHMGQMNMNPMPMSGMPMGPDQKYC
Sequence of Nuclear receptor subfamily 5 group A member 2 (Homo sapiens) (O00482 whole entry, looked up): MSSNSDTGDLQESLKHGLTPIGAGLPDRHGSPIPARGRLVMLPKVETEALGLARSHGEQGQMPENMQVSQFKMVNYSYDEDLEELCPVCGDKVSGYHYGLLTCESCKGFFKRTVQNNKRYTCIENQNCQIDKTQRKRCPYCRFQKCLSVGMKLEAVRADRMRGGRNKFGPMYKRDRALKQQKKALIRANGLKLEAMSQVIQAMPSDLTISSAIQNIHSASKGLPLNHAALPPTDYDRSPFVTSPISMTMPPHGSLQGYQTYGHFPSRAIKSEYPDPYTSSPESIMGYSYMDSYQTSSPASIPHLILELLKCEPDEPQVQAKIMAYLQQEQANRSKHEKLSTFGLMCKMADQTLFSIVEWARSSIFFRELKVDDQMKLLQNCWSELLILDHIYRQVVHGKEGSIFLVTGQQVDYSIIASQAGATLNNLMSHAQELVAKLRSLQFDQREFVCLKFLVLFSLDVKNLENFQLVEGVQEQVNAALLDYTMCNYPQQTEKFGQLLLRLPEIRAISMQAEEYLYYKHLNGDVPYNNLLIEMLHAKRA

Row | Structure (SMILES) | inhibition [1] | inhibition [2] | inhibition [3] | inhibition [4] | inhibition [5] | inhibition [6] | inhibition [7] | inhibition [8] | inhibition [9] | inhibition [10]
1 | CCCc1ccc(C(=O)O/N=C(\N)c2ccccn2)cc1 | 16.8% | -24.7% | -82.5% | -63.2% | -12.5% | -85.8% | 2.79% | -41.9% | -18.6% | 31.1%
2 | CC1CCCCN1c1ncnc(N)c1[N+](=O)[O-] (stereo not drawn) | 61.7% (active) | 35.2% (active) | 50.6% (active) | 36.8% (active) |  |  |  |  | 4.43% | 44.8%
3 | CCCS(=O)(=O)c1cnc(C2COc3ccccc3O2)nc1N (stereo not drawn) | 61.5% (active) | 44.9% (active) | 18.9% | 33.6% (active) | 43.2% (active) | 2.93% | 36.5% | 23.1% | 37.2% (active) | 75% (active)
4 | COc1ccc2cc3c(N)nn(C(=O)Cc4c[nH]c5ccccc45)c3nc2c1 | 82.3% (active) | 66.2% (active) | 69% (active) | 63.9% (active) | 51.1% (active) | 64.7% (active) | 55.5% (active) | 83.3% (active) | 31.8% | 73.2% (active)
5 | CNc1ncnc(Sc2nc(N)nc3nc[nH]c23)c1[N+](=O)[O-] | 47.1% (active) | 20.2% | 26.8% | 14.4% |  | 52.6% (active) | 25.1% |  |  | 
6 | C/C(=N\Nc1ncnc2sc(C)c(C)c12)c1ccccn1 | 63.2% (active) | 70.1% (active) | 18.5% | 50.4% (active) |  |  |  |  | -48.8% | 1.02%
